Hits are enriched below; roughly 0.43% of the tested compounds scored in any of these assays.
GAA spleen mod = qHTS Assay for Inhibitors and Activators of Human alpha-Glucosidase From Spleen Homogenate; Potency, µM (titrated, usually from 79.9 µM), actives largely listed as inhibitors; AID 2112, 2009; human spleen homogenate, 4-MU-alpha-glucoside fluorescence; 240,000 compounds, 0.006% hits
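Enzyme source: human spleen homogenate, 1 ug/well. Buffer 50 mM citric acid/K phosphate pH 5.0, 0.01% Tween-20. 4-MU-alpha-glucoside 1 mM; 37 C x 40 min; NaOH/glycine stop; fluorescence.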
N370S GC = qHTS Assay for Inhibitors and Activators of N370S glucocerebrosidase as a Potential Chaperone Treatment of Gaucher Disease; Potency, µM (titrated, usually from 59.4 µM), hits mostly inhibitors; 330,000 compounds, 0.092% hits; Lysosomal acid glucosylceramidase (Homo sapiens), P04062; N370S GC spleen homogenate, 4MU-glucoside fluorescence
GAA inhib = qHTS Assay for Inhibitors of Human alpha-Glucosidase as a Potential Chaperone Treatment of Pompe Disease; Potency, µM (titrated, usually from 76.9 µM), hits mostly inhibitors; purified human GAA, 4-MU-alpha-glucoside fluorescence; AID 1466, 2008; 200,000 compounds, 0.005% hits; Lysosomal alpha-glucosidase (Homo sapiens), P10253
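qHTS format, compound range up to 77 uM. Human lysosomal enzyme at 4 nM, 400 uM 4-MU glucoside substrate, pH 5.0, 20 min room temperature; fluorescence after alkaline stop gives activity normalized to controls.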
GLA spleen mod = qHTS Assay for Inhibitors and Activators of Human alpha-Galactosidase From Spleen Homogenate. Alpha-galactosidase A (Homo sapiens), P06280. human spleen homogenate, 4MU-alpha-Gal fluorescence, 40 min. Potency, µM (doses to about 80 µM), hits mostly inhibitors. 240,000 compounds, 0.008% hits. AID 2107, 2009
Target sequence (P06280 32-429 limits assumed): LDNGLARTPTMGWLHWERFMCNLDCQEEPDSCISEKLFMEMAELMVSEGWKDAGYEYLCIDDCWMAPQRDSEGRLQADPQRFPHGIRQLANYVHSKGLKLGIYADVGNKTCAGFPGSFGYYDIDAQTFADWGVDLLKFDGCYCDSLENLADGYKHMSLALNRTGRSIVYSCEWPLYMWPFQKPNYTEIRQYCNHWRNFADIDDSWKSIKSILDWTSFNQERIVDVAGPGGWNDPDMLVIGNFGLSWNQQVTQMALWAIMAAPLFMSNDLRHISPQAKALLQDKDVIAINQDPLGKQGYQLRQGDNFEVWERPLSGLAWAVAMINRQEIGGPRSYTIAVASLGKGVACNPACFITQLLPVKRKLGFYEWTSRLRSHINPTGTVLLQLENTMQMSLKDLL
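qHTS titration in buffer at pH 5.0. Alpha-galactosidase activity in spleen homogenate was measured via 4-methylumbelliferone release from 1 mM fluorogenic substrate after 40 min at 37C and a pH 10 stop. AC50 came from Hill fits of control-normalized data.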
GAA glycogen mod = qHTS Assay for Inhibitors and Activators of Human alpha-Glucosidase Cleavage of Glycogen. Lysosomal alpha-glucosidase (Homo sapiens), P10253. recombinant GAA, glycogen substrate, Amplex Red glucose oxidase fluorescence. Potency, µM (doses to about 76.4 µM), most hits filed as inhibitors. 300,000 compounds, 0.38% hits;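 also: the screen sought inhibitors and activators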
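qHTS, 1536-well; enzyme 4 nM final; cpd up to 77 uM; substrate bovine liver glycogen 30 ug; 50 mM citrate/phosphate pH 5.0, 0.01% Tween-20; 37 C, 40 min; Amplex Red detection 45 min RT; Hill fit → AC50.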
GLA inh pH 4.5 = qHTS Assay for Inhibitors of Human alpha-Galactosidase at pH 4.5; purified enzyme, 4-MU-alpha-Gal fluorescence, pH 4.5; 230,000 tested, under 10 active; activity change, negative = inhibition, % at 105 µM
A number is an active result; ! = not active in a repeat; [ ] = dose if it differs, or a comment. Calls follow the shape of the dose curve; as a rule, active = well fitted curve in the direction sought with a large enough effect; inconclusive = small, poorly fitted or top-dose-only effect, or another doubt; inactive = no such curve, though single readings can be large; an effect the other way counts as inactive or inconclusive.

Screening Cc1cccn2c(Nc3ccccc3)c(-c3ccc(N4CCOCC4)cc3)nc12 returned GAA glycogen mod 4µM.
CCCCn1cnc2c(c(-c3ccccc3)c(-c3ccccc3)n2Cc2ccco2)c1=N was read as GAA spleen mod inactive, N370S GC inconclusive, GLA spleen mod inactive, GAA glycogen mod inactive and GLA inh pH 4.5 inactive.
For CC(=O)OCC1OC(c2ccc3c(c2)OCO3)C=CC1OC(C)=O (configuration not stated) the results were GAA spleen mod inactive[17.4 µM], N370S GC inactive[12.8 µM] and GLA spleen mod inactive[17.5 µM].
For COC(=O)[C@@H](N)Cc1ccc(O)c(O)c1 the results were GAA spleen mod inactive, N370S GC inactive, GLA spleen mod inactive and GLA inh pH 4.5 inactive.
Screening Cc1ccc(S(=O)(=O)N(C)CCCC(=O)Nc2ccc(F)cc2)cc1 returned GAA spleen mod inactive, N370S GC inactive, GAA inhib inactive, GLA spleen mod inactive, GAA glycogen mod inactive and GLA inh pH 4.5 inactive.
For O=C(/C=C/c1ccc(O)cc1)c1ccc(O)cc1O the results were GAA spleen mod inactive, N370S GC 1.78µM!, GAA inhib inactive, GLA spleen mod inactive, GAA glycogen mod inactive and GLA inh pH 4.5 inactive.
Screening O=C1CC(Nc2ccc(N3CCOCC3)cc2)C(=O)N1Cc1ccccc1 (configuration not stated) returned GAA spleen mod inactive, N370S GC inactive, GAA inhib inactive, GLA spleen mod inactive, GAA glycogen mod 13µM and GLA inh pH 4.5 inactive.
Screening Cc1ccc(/C=N/c2sc3c(c2C#N)CCC3)o1 returned GAA spleen mod inactive, N370S GC inactive, GAA inhib inactive, GLA spleen mod inactive, GAA glycogen mod 22µM and GLA inh pH 4.5 inactive.
For CC(C)=C1C(=O)NN(c2ccc(F)c(Cl)c2)C1=O the results were GAA spleen mod inactive, N370S GC inactive, GAA inhib inactive, GLA spleen mod inactive, GAA glycogen mod 25µM and GLA inh pH 4.5 inactive.
Screening O=C(Nc1sc2c(c1C(=O)NCc1ccco1)CCCC2)c1cc(=O)c2cc(Cl)ccc2o1 returned GAA glycogen mod inactive.
CCn1c(=O)c2sccc2n2c(CCCC(=O)N3CCN(c4cc(Cl)ccc4C)CC3)nnc12 was read as GAA glycogen mod inactive.
`O=C(Nc1cccc(Cl)c1)OCC#CCCl` gave GAA spleen mod inactive, N370S GC inactive and GLA spleen mod inactive.
For Cc1nc(NS(=O)(=O)c2ccccc2)sc1NC(=O)OCCN(C)C the results were GAA spleen mod inactive, N370S GC inactive, GAA inhib inactive, GLA spleen mod inactive, GAA glycogen mod 25.1µM and GLA inh pH 4.5 inactive.
Screening N/N=c1\sc2ccccc2n1-c1ccccc1 returned GAA spleen mod inactive, N370S GC inactive, GAA inhib inactive, GLA spleen mod inactive, GAA glycogen mod 20µM and GLA inh pH 4.5 inactive.
For C(=N\Nc1ccc2ccccc2n1)/c1ccc2c(c1)OCCO2 the results were GAA spleen mod inactive, N370S GC inactive, GAA inhib inconclusive, GLA spleen mod inactive, GAA glycogen mod inactive and GLA inh pH 4.5 inactive.
Cc1ccccc1Nc1c(-c2ccccc2O)nc2sccn12 was read as GAA glycogen mod 11µM.
For COc1ccc(N=C2C(=O)Nc3ccccc32)cc1 the results were GAA spleen mod inactive, N370S GC inactive, GAA inhib inactive, GLA spleen mod inactive, GAA glycogen mod inconclusive and GLA inh pH 4.5 inactive.
For Cc1ccc(NCc2cccn2-c2nnc(N3CCC(C(=O)NCc4ccc(F)cc4)CC3)s2)cc1 the results were GAA glycogen mod inactive.
Screening Cc1ccc(CN(C(=O)c2ccccc2F)c2ccccn2)o1 returned GAA glycogen mod inactive.
Screening Cc1cc(Nc2ccccc2)n(-c2ccccc2)n1 returned GAA spleen mod inactive, N370S GC inactive, GAA inhib inactive, GLA spleen mod inactive, GAA glycogen mod 12.5µM and GLA inh pH 4.5 inactive.
C#CCOCCOCCOCCNc1nc(N2CCN(C(=O)CCCCCCCCCCNC(=O)[C@H]([C@@H](C)CC)n3cc(CCCCCN)nn3)CC2)nc(N2CCN(C(=O)CCCCCCCCCCNC(=O)[C@@H]([C@H](C)CC)n3cc(CCCCCN)nn3)CC2)n1 was read as N370S GC 17.8µM.
Cc1nc(Nc2ccc(O)cc2)c2c3c(sc2n1)CCCC3 was read as GAA spleen mod inactive, N370S GC 11.2µM, GAA inhib inactive, GLA spleen mod inactive, GAA glycogen mod 14µM and GLA inh pH 4.5 inactive.
For Fc1ccc(-c2nc3ccccn3c2NCc2ccc3c(c2)OCO3)cc1 the results were GAA spleen mod inactive, N370S GC inconclusive, GAA inhib inactive, GLA spleen mod inactive, GAA glycogen mod inconclusive and GLA inh pH 4.5 inactive.
COc1cc(/C=C(\C#N)C(=O)N2CCCCC2)ccc1O was read as N370S GC inconclusive and GAA glycogen mod inactive.
N#C/C(=C/c1cn(-c2ccccc2)nc1-c1cccc(OCc2ccc(F)cc2)c1)C(=O)NCCCn1ccnc1 was read as GAA spleen mod inactive, N370S GC 15.8µM, GAA inhib inactive, GLA spleen mod inactive, GAA glycogen mod inactive and GLA inh pH 4.5 inactive.
Screening Oc1ccc(/C=N/N2CCCCC2)c(O)c1 returned N370S GC inactive and GAA glycogen mod 11µM.
For COC(=O)C1=C(C(=O)OC)[C@@H]2N(C)c3ccccc3[C@@]23C[C@@H](C(=O)OC)N(S(=O)(=O)c2ccc([N+](=O)[O-])cc2)C3=N1 the results were GAA spleen mod inactive[17.4 µM], N370S GC inactive[12.8 µM], GLA spleen mod inactive[17.5 µM] and GLA inh pH 4.5 inactive.
Screening Cc1cc(C)cc(N2CCn3c2nc2c3c(=O)n(C/C=C/c3ccccc3)c(=O)n2C)c1 returned GAA glycogen mod inactive.
`COc1ccc(N2CCN(Cc3nc(N)nc(Nc4ccccc4OC)n3)CC2)cc1` gave GAA spleen mod inactive, N370S GC inactive, GAA inhib inactive, GLA spleen mod inactive, GAA glycogen mod 40µM and GLA inh pH 4.5 inactive.
